We go through 17 sequences from the supplement of paper PMC3545927.

The assay addresses furin, P09958. The assay can be described thus: furin cleavage Z-score vs untreated control; higher = more cleavage, active = 3.5 or more, inactive = 1 or less, 8 variable residues between constant flanks. The method, boiled down: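 The cleavage Z-score was derived for purified furin acting on 8-mer peptides held on magnetic beads and fused to a cDNA oligonucleotide. Digests lasted 7.5, 15 or 30 min at 1:10 enzyme:substrate in 50 mM HEPES pH 7.5 with CaCl2 and NaCl. Sequencing counts of released DNA, log-transformed against furin-free reactions, were lowess-adjusted and scaled by median absolute deviation.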

Some of the results follow. The true hit rate is not given.

Chain of furin, P09958 (P09958 whole entry, the tested form may be a part): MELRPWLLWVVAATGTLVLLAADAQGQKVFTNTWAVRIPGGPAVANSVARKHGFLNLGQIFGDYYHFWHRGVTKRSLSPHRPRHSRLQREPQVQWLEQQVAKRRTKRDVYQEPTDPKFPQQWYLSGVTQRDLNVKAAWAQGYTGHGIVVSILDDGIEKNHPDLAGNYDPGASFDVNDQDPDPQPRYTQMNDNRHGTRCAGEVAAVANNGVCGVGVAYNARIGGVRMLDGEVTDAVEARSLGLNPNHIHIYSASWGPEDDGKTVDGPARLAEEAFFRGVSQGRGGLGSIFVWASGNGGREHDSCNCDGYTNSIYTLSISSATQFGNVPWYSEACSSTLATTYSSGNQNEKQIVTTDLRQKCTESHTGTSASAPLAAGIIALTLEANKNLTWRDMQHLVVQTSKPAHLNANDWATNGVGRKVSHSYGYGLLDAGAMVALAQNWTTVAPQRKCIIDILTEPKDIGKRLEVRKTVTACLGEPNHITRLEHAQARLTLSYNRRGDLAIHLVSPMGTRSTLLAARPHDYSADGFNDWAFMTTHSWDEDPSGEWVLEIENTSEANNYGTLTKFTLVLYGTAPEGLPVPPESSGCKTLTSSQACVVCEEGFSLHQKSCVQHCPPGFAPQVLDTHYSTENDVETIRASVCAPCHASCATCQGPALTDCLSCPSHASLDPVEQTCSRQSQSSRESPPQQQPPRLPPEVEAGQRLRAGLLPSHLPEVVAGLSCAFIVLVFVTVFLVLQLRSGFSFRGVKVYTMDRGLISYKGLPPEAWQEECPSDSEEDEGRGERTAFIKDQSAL

Turning to CARAERKTEIAGNASASA [FS-2881], the “furin cleavage Z-score” value reads like this: (7.5 min) -0.287 (inactive); (15 min) 1.15; (30 min) -0.302 (inactive).

For the sequence CADKRRSVRIAGNASASA [FS-1669], the “furin cleavage Z-score” value (7.5 min) is 0.236 (inactive), the “furin cleavage Z-score” value (15 min) is -0.291 (inactive) and the “furin cleavage Z-score” value (30 min) was 0.74 (inactive).

On to CARKPRCGNPAGNASASA [FU7], for which the “furin cleavage Z-score” value (7.5 min) is 0.143 (inactive), the “furin cleavage Z-score” value (15 min) was 2 and the “furin cleavage Z-score” value (30 min) was 0.939 (inactive).

As to CANKRRSVRFAGNASASA [FS-833], the “furin cleavage Z-score” value by setting is: (7.5 min) 5.74 (active); (15 min) 7.19 (active); (30 min) 8.22 (active).

CAVERRSVNKAGNASASA [FS-1814]: the “furin cleavage Z-score” value is -1.15 (inactive) (7.5 min), -0.638 (inactive) (15 min) and -0.108 (inactive) (30 min).

Turning to CAMKRRSVTMAGNASASA [FS-2126], the “furin cleavage Z-score” value (7.5 min) stood at 1.48, the “furin cleavage Z-score” value (15 min) is 0.933 (inactive) and the “furin cleavage Z-score” value (30 min) is 2.48.

As for CARTQRSTEIAGNASASA [FS-2614], the “furin cleavage Z-score” value (7.5 min) is 1.54, the “furin cleavage Z-score” value (15 min) worked out at 2.65 and the “furin cleavage Z-score” value (30 min) is 3.99 (active).

As to CARKRRSVNPAGNASASA [FS-2702], the “furin cleavage Z-score” value is, setting by setting: (7.5 min) 11.8 (active); (15 min) 12.1 (active); (30 min) 9.6 (active).

On to CAEVPCHIPSAGNASASA [HC2364], for which the “furin cleavage Z-score” value reads like this: (7.5 min) 0.695 (inactive); (15 min) 0.0124 (inactive); (30 min) 0.569 (inactive).

With CAAKQRERRYAGNASASA [FS-1300], the “furin cleavage Z-score” value reads like this: (7.5 min) 9.27 (active); (15 min) 10.1 (active); (30 min) 7.92 (active).

With CAVFERVSRSAGNASASA [FS-733], the “furin cleavage Z-score” value reads like this: (7.5 min) 5.52 (active); (15 min) 7.31 (active); (30 min) 6.35 (active).

CADGGRPPRSAGNASASA [FS-1114]: the “furin cleavage Z-score” value (7.5 min) turned out to be 2.6, the “furin cleavage Z-score” value (15 min) was determined as 2.51 and the “furin cleavage Z-score” value (30 min) is 3.55 (active).

As to CAQGGRPPRPAGNASASA [FS-1055], the “furin cleavage Z-score” value was -0.328 (inactive) (7.5 min), -0.378 (inactive) (15 min) and 0.24 (inactive) (30 min).

For CAATATPPGSAGNASASA [HC834], the “furin cleavage Z-score” value by setting is: (7.5 min) -1.04 (inactive); (15 min) -0.000581 (inactive); (30 min) -0.987 (inactive).

In the case of CAADHRFYRYAGNASASA [FS-1507], the “furin cleavage Z-score” value is -0.685 (inactive) (7.5 min), -0.762 (inactive) (15 min) and 0.166 (inactive) (30 min).

For the sequence CAAKQRPPRSAGNASASA [FS-1301], the “furin cleavage Z-score” value runs as follows: (7.5 min) 8.85 (active); (15 min) 8.91 (active); (30 min) 7.56 (active).

On to CAAKQNVQLIAGNASASA [HC364], for which the “furin cleavage Z-score” value is 1.11 (7.5 min), 2.16 (15 min) and -0.868 (inactive) (30 min).
